As a reminder, the ΔTm is the shift of the melting midpoint relative to a reference.

This note sets out measurements from ChEMBL document CHEMBL5308504, “Tm Shift (DSF) assay results for EUbOPEN Chemogenomics Library” (2023).

The target of assay [1] is Bromodomain-containing protein 4 (Homo sapiens) (UniProt O60885). To be noted: Compound concentration 20.0 uM, Protein concentration 2.0 uM, Result type QC Liability.
Assay [2] concerns the target T1, Transcription intermediary factor 1-alpha (Homo sapiens) (UniProt O15164).
T1 sequence (whole entry): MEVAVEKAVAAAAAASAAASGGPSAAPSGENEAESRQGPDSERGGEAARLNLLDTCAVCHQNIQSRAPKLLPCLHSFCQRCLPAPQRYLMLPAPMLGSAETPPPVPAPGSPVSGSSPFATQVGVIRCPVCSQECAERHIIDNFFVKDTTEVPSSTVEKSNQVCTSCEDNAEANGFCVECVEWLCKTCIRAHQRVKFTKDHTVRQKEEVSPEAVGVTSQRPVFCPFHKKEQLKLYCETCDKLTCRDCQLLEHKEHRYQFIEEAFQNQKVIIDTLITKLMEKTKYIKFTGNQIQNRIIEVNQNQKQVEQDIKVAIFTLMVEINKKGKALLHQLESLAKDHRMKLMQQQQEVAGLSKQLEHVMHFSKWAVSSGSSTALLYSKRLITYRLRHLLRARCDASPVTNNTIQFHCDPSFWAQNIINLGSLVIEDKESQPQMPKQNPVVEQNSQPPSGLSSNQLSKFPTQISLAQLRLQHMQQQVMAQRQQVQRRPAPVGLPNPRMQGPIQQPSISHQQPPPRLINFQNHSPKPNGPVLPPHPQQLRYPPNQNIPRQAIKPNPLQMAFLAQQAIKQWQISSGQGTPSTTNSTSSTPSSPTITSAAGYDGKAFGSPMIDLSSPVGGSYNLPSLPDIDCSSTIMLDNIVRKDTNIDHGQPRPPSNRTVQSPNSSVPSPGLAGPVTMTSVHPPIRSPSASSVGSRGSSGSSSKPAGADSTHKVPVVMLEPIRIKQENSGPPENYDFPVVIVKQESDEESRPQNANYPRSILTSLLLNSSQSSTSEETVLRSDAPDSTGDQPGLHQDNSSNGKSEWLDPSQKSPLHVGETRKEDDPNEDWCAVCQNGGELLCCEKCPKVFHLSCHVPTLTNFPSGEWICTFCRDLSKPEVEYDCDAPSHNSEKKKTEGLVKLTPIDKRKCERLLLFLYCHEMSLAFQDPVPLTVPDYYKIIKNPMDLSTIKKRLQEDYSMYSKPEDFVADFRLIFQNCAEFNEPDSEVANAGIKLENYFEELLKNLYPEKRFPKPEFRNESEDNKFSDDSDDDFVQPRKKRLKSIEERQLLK
To be noted: Compound concentration 20.0 uM, Protein concentration 2.0 uM, Result type QC Liability.

For `COc1ccc(C(F)(F)F)cc1NC(=O)Nc1ccc(Oc2cc(C)nc(N)n2)c2ccccc12`, the thermal shift (ΔTm) in assay [1] was -0.19 °C; in assay [2] it was -0.94 °C.
With `N#CN1CC[C@H](C(=O)Nc2nc3c(s2)CN(C(=O)CN=[N+]=[N-])CC3)C1`, the ΔTm in assay [1] was -0.19 °C; in assay [2] it was -1.13 °C.
On the same counts, the results for `C=CC(=O)Nc1cccc(C)c1Nc1ncc2cc(-c3c(Cl)c(OC)cc(OC)c3Cl)ccc2n1` are 0.13 °C and 0 °C.
`CC(C)(C)C(=O)NCc1ccc(Cl)c(C(=O)Nc2ncc[nH]2)c1`: the ΔTm in assay [1] is -0.82 °C; in assay [2] it was -0.67 °C.
On the same counts, the results for `CC(C)NC(=O)[C@H]1CCC[C@H]1Nc1nc(Nc2ccc(CN(C)C)cc2)ncc1Br` are -3.19 °C and -4.42 °C.
As for `Cc1c(CCC(=O)O)cccc1NC(=O)[C@@H](c1ccc(-c2cncc(Cl)c2)c(F)c1)C1CCCC1`, the ΔTm in assay [1] was determined as 0.73 °C; in assay [2], 0.32 °C.
The corresponding values for `COC(=O)c1ccc2c(c1)NC(=O)/C2=C(\Nc1ccc(-c2nccn2C)cc1)c1ccccc1` are -1.87 °C and -3.33 °C.
The corresponding values for `O=C(CCSCc1ccco1)NNC(=O)N1Cc2ccccc2Oc2ccc(Cl)cc21` are -3.5 °C and -1.32 °C.
The corresponding values for `Cc1cccc(CC(=O)N2CCc3c2ccc(-c2cn(C)c4ncnc(N)c24)c3F)n1` are -0.38 °C and -2.22 °C.
As to `CC1(C)Cc2nc(C3CCCC3)c([C@@H](F)c3ccc(C(F)(F)F)cc3)c(C3CCCCC3)c2[C@@H](O)C1`, the ΔTm in assay [1] was found to be 0.17 °C; in assay [2] it was 0.34 °C.
Consider `CCS(=O)(=O)Nc1cccc(Oc2cc(F)cc(Nc3ccc(I)cc3F)c2NS(=O)(=O)C2CC2)c1`, for which the thermal shift (ΔTm) is -2.86 °C in assay [1] and 3.45 °C in assay [2].
Take `COc1cc(-c2cncc(-c3cnn(C4CCNCC4)c3)c2)cc(OC)c1OC`: the ΔTm in assay [1] is 0.84 °C; in assay [2], -1.81 °C.
As to `COc1cc2c(cc1CC=C(C)C)C(=O)C[C@@H](c1ccc(O)cc1)O2`, the ΔTm worked out at 0.4 °C in assay [1] and 0.63 °C in assay [2].
The corresponding values for `O=C(N[C@H]1CCC[C@H](CO)C1)C1CCN(c2nc3cc(Cl)c(-c4ccc(Cl)cc4)cc3o2)CC1` are -3.15 °C and 1.95 °C.
As to `O=c1cc(C2CCNCC2)n2nc3cccc(Cl)c3c2[nH]1`, the ΔTm in assay [1] was -0.48 °C; in assay [2] it was 0.25 °C.
The corresponding values for `CC/C(=C(\c1ccccc1)c1ccc(OCCN(C)C)cc1)c1ccccc1` are -4.1 °C and -5.01 °C.
The corresponding values for `O=C(Cc1ccccc1)Nc1nnc(N2C[C@H]3C[C@@H]2CN3c2cccnn2)s1` are -1.06 °C and -2.54 °C.
On to `Cc1cccc(-c2[nH]c(CNc3ccccc3F)nc2-c2ccc3ncnn3c2)n1`, for which the ΔTm in assay [1] is -1.53 °C; in assay [2], -2.12 °C.
On the same counts, the results for `COc1cc(-c2cc3ncccc3c(O[C@@H](C)[C@H]3CNC(=O)C3)n2)cc(OC)c1OC` are 1.39 °C and 0.27 °C.
The corresponding values for `COc1cc(C(=O)NC2CCN(C)CC2)ccc1Nc1ncc2c(n1)N(C1CCCC1)CC(F)(F)C(=O)N2C` are 7.37 °C and -2.21 °C.
On the same counts, the results for `Cc1cc(Cn2c(N3CC4(CNC4)C3)nc3c(N4CCN(C)CC4)cc(Cl)cc32)cc(C)c1F` are -1.49 °C and -0.77 °C.
With `CCCCCNC(=O)N1CCC(CN(Cc2ccc(Cl)cc2)Cc2ccc([N+](=O)[O-])s2)C1` (stereo unspecified), the ΔTm was -2.51 °C in assay [1] and -3.43 °C in assay [2].
Turning to `Cc1nc2c(cc1F)c(-c1nnc3c(n1)NC(=O)C3(C)C)nn2Cc1cccc(F)c1F`, the ΔTm in assay [1] was -0.37 °C; in assay [2] it was 0.14 °C.
The corresponding values for `C#Cc1cnc2[nH]cc(-c3cccc4c3CCN4C(=O)[C@@H]3CCCN3C#N)c2c1` are -0.57 °C and -0.61 °C.
On the same counts, the results for `COc1cc2ncnc(Nc3ccc(F)c(Cl)c3)c2cc1OCCN(C)C[C@H](C)O` are -3.09 °C and -1.09 °C.
As for `CC(=O)Oc1ccc2c(c1)[C@@]1(C)CCC[C@](C)(C(=O)OC(=O)[C@@]3(C)CCC[C@]4(C)c5cc(OC(C)=O)ccc5CC[C@@H]34)[C@@H]1CC2`, the ΔTm is -2.81 °C in assay [1] and -3.04 °C in assay [2].
Consider `CN[C@@H](C)C(=O)N[C@H](C(=O)N1CCC[C@H]1C(=O)N[C@@H]1CCCc2ccccc21)C1CCCCC1`, for which the ΔTm is -2.83 °C in assay [1] and -1.41 °C in assay [2].
The corresponding values for `O=c1[nH]c(CS[C@H]2CC[C@H](O)CC2)nc2cc(OCC3CC3)cc(F)c12` are -0.97 °C and -3.28 °C.
The corresponding values for `CNC(=O)c1cccc(-c2ccc3c(N4CCOC[C@@H]4C)nc(N4CCOC[C@@H]4C)nc3n2)c1` are -1.42 °C and -1.47 °C.
On the same counts, the results for `COCCc1ccc(-c2c(C)nc3c(N4CCOCC4)ccnn23)cn1` are -1.01 °C and -1.13 °C.
Turning to `CN[C@@H]1CC[C@@H](c2ccc(Cl)c(Cl)c2)c2ccccc21`, the ΔTm is -1.03 °C in assay [1] and -3.59 °C in assay [2].
On to `CNC(=O)c1c(F)cccc1Nc1nc(Nc2cc3c(cc2OC)CCN3C(=O)CN(C)C)nc2[nH]ccc12`, for which the ΔTm in assay [1] was -1.02 °C; in assay [2], -1.89 °C.
As to `CP(C)(=O)c1ccc(CNC(=O)C2CCN(S(=O)(=O)c3cc(Cl)cc(Cl)c3)CC2)cc1`, the values for the ΔTm in assay [1] and in assay [2] were -2.43 °C and 0.94 °C, respectively.
On the same counts, the results for `COc1ccc(S(=O)(=O)N2CCOCC2)cc1Nc1ccc2c(n1)N(C1CCN(C)CC1)[C@H](C)C(=O)N2C` are -8.74 °C and -1.33 °C.
As for `CC1(C)C(=O)N([C@H]2CCc3c(O)cccc32)c2nc(Nc3cccc(CN4CCCC4)c3)ncc21`, the thermal shift (ΔTm) was -2.45 °C in assay [1] and -2.64 °C in assay [2].
The corresponding values for `COc1cc(N[C@@H]2CCCC[C@]2(O)C(F)(F)F)ccc1F` are -2.92 °C and -2.59 °C.
Consider `CCCCCCC(Sc1nc(Cl)cc(NCc2ccc(-c3ccccc3)cc2)n1)C(=O)O` (stereo unspecified), for which the ΔTm was -1.48 °C in assay [1] and 0.51 °C in assay [2].
On the same counts, the results for `Cc1cc(OCc2nc3ccccc3s2)ccc1NC(=O)Nc1ccc(Cl)c(Cl)c1` are 0.28 °C and -0.82 °C.
